Measurements from PubChem BioAssay (NCI).
About 83,000 compounds went through this panel and 20% of them were active in at least one assay; those are over-represented in the sample as a whole.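 In brief: 96-well plates, 48 h treatment, single concentration, percent growth endpoint.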 A number with no mark means an inactive call. Active and inactive are the calls of the source. How the source made its calls: active means growth percent below 10; inactive means the rest.

Columns and labels:
Assay in all cases: NCI-60 one-dose screen, 48 h (100 = growth as untreated, 0 = no growth, -100 = all killed)
Conditions in all cases: 10 µM unless noted
T-47D breast = tested on: T-47D breast
MDA-MB-435 melanoma = tested on: MDA-MB-435 melanoma
SW-620 colon = tested on: SW-620 colon
MCF7 breast = tested on: MCF7 breast
HCT-116 colon = tested on: HCT-116 colon
HCC-2998 colon = tested on: HCC-2998 colon
KM12 colon = tested on: KM12 colon
MDA-MB-468 breast = tested on: MDA-MB-468 breast

SMILES	growth (T-47D breast)	growth (MDA-MB-435 melanoma)	growth (SW-620 colon)	growth (MCF7 breast)	growth (HCT-116 colon)	growth (HCC-2998 colon)	growth (KM12 colon)	growth (MDA-MB-468 breast)
COc1ccc(C(=O)/C=C/c2ccc(Oc3nc(Nc4ccc(F)cc4)nc(N(C)C)n3)c(OC)c2)cc1	19.7%	51.4%	12.4%	15.6%	0.959% (active)	100%	70.2%	40.6%
Nc1n[nH]c2cccc(C#Cc3cccc(NC(=O)c4cccc(Cl)c4)c3)c12	7.26% (active)	22.7%	42.1%	15.9%	12.3%	30.4%	20.2%	46%
Cc1cccc(Nc2nc3ccccc3nc2/C=C/c2ccc(F)cc2)c1	78.9%	96.8%	88.2%	60.9%	81%	94.2%	96.5%	90%
COc1cc2c(c(OC)c1OC)C(=O)CC(c1cccc(NC(=O)c3cccc([N+](=O)[O-])c3)c1)O2 (stereo not drawn)	18.6%	-16.8% (active)	34.9%	12.3%	16.4%	76.4%	2.26% (active)	8.62% (active)
COc1ccc(C(=O)/C=C/c2ccc3ccccc3c2)cc1S(N)(=O)=O	-39.5% (active)	1.97% (active)	-42.8% (active)	-75.2% (active)	-97.8% (active)	-76.9% (active)	-74% (active)	-67% (active)
O=C(NNc1nc2cc(F)ccc2n2c(C(=O)N3CCN(C4CC4)CC3)ccc12)c1ncccn1	27.3%	41.2%	34.6%	15.3%	20.5%	63.8%	35.7%	14.1%
N#Cc1c(NCc2ccccc2)n[nH]c1Nc1ccccc1	17.2%	56.6%	62.7%	41.6%	33.1%	99.7%	55.7%	59.8%
CN1CCN(c2ccc(C(=O)/C=C/c3ccc(Br)cc3)cc2)CC1	15.2%	22.5%	19.4%	6.72% (active)	7.41% (active)	14.7%	10.6%	-1.53% (active)
Cn1cc(-c2nc(N)nnc2-c2c[nH]c3ccc(F)cc23)c2cc(Br)cnc21	43.5%	-39.4% (active)	17.2%	4.55% (active)	-14.8% (active)	-40.9% (active)	-21.7% (active)	-20.2% (active)
O=C(Nc1ccc(C(F)(F)F)cc1)Nc1ccc2oc(=O)ccc2c1	19%	24.1%	31.2%	2.63% (active)	8.31% (active)	32.5%	16%	5% (active)
COc1ccc(C2(SCCNCc3cc(N(C)C)ccn3)c3ccccc3C=Cc3ccccc32)cc1	32.4%	-33% (active)	4.94% (active)	-5.08% (active)	3.35% (active)	-30.1% (active)	13.9%	-46.9% (active)
Cc1ccc(NC(=O)CN2CCN(c3ncnc4c3cnn4-c3ccccc3)CC2)cc1	78.9%	94.2%	99.9%	74.2%	76.3%	102%	89.9%	87.1%
COc1ccc(C(=O)/C=C/c2cccc3ccccc23)cc1S(N)(=O)=O	-2.6% (active)	5.32% (active)	-16.1% (active)	-60.3% (active)	-91.9% (active)	-70.2% (active)	-61.2% (active)	-55.7% (active)
NS(=O)(=O)c1ccc(-n2cc(-c3cccc(NC(=O)c4cc(N5CCOCC5)cc(C(F)(F)F)c4)c3)nn2)cc1	47%	85.9%	105%	72.9%	87.2%	88.1%	79%	69.4%
O=C(Cn1c2c(sc1=O)[C@H]1[C@@H](O)[C@@H](O)[C@H](O)[C@@H]1CS2)N1CCOCC1	93.6%	101%	107%	98.4%	110%	111%		105%
COc1ccc(NC(=O)c2sc3nc(C(C)C)ccc3c2N)cc1	42%	87.5%		79.5%	94.7%	100%	78.2%	55.8%
CSc1ccccc1NC(=O)c1ccc2nn(/C(C#N)=C/c3ccccn3)nc2c1	-78.4% (active)	-18.2% (active)		-82.4% (active)	-97.4% (active)	-94.5% (active)	-44.9% (active)	-84.2% (active)
NS(=O)(=O)c1ccc(-n2cc(-c3cccc(NC(=O)c4cc(Cl)cc(Cl)c4)c3)nn2)cc1	48%	50.4%	54.7%	37.1%	45.4%	51%	2.24% (active)	72.8%
CC(=O)/C=C/c1cccc2c1C(=O)NC(C)(c1cc3cc(Br)ccc3oc1=O)N2 (stereo not drawn)	32%	42.3%	32.3%	13.4%	15.1%	23.3%	25.3%	-6.53% (active)
COc1ccc(C(=O)/C=C/c2cccc(Cl)c2)cc1S(N)(=O)=O	-53.8% (active)	14%	-19.9% (active)	-67% (active)	-64.2% (active)	1.16% (active)	-57.9% (active)	-53.8% (active)
CCOC(=O)C1=C(N)N(c2ccccc2)C2=C(C(=O)CC(C)(C)C2)C1c1ccc(N2CCOCC2)cc1 (stereo not drawn)	93.7%	104%	101%	90.7%	99.1%	108%	105%	89.6%
O=C1C(=Nc2ccc(F)c(Cl)c2)c2cccc3cccc1c23	45.3%	-42% (active)	35.8%	16.1%	19%	108%	55%	88.4%
O=C(Cn1c(/C=C/c2ccccc2)nc2ccccc2c1=O)Nc1ccc(Cl)cc1	-11.5% (active)	85.2%	72.1%		30.4%	99.2%	84.3%	57.3%
COc1cc(OC)cc(-c2cc3ccc(N(C)C)cc3c(=O)[nH]2)c1	82%	5.03% (active)	33.8%	22.5%	8.72% (active)	40.7%	16.7%	40.2%
